Results as given in the supplement of paper PMC10981050.
Values joined by “and” are separate entries in the source; they are usually repeats but may differ in a detail not shown here. Equal values may be shown once. Where a name gives a salt, the structure may show the parent alone.

Columns and labels:
Test in all cases: cell viability relative to vehicle control; higher = less cytotoxic
Conditions in all cases: 10 µM
[1] = test system: K562
In short: (§1)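 Each screen used CRISPR-edited mutant and wild-type clones from four leukaemia lines. Compounds were acoustically dispensed at a single 10 µM dose, and CellTiter-Glo luminescence was read after 48 h with the supernatant first removed. Viability was analysed in Genedata Screener and given as percent of the on-plate vehicle control.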

[2] = test system: MARIMO
In short: as §1

[3] = test system: MOLM14
In short: as §1

[4] = test system: OCI-AML2
In short: as §1

Row | SMILES | cell viability ([1]; SRSF2 genotype: SRSF2 P95H/wt) | cell viability ([1]; SRSF2 genotype: SRSF2 wt/wt) [%] | cell viability ([2]; SRSF2 genotype: SRSF2 P95H/wt) [%] | cell viability ([2]; SRSF2 genotype: SRSF2 wt/wt) [%] | cell viability ([3]; SRSF2 genotype: SRSF2 P95H/wt) [%] | cell viability ([3]; SRSF2 genotype: SRSF2 wt/wt) [%] | cell viability ([4]; SRSF2 genotype: P95H/wt) [%] | cell viability ([4]; SRSF2 genotype: wt/wt) [%]
1 | COC(=O)N[C@H](C(=O)N1CC2(CC2)C[C@H]1c1nc(-c2ccc3c(c2)C(F)(F)c2cc(-c4ccc5[nH]c([C@@H]6[C@H]7CC[C@H](C7)N6C(=O)[C@@H](NC(=O)OC)C(C)C)nc5c4)ccc2-3)c[nH]1)C(C)C [Ledipasvir (GS5885)] | 84.9% and 87.8% | 84.3 | 86.4 | 90.2 | 73.7 | 84.3 | 87.9 | 91.8
2 | Nc1ccc(O)c(C(=O)O)c1 [Mesalamine (Lialda)] | 94.9% and 87.4% | 90.1 | 89.8 | 94.7 | 87.3 | 92.1 | 97.2 | 100
3 | CC(C)=CCC[C@](C)(O)[C@H]1CC[C@]2(C)[C@@H]1[C@H](O)C[C@@H]1[C@@]3(C)CC[C@H](O)C(C)(C)[C@@H]3[C@@H](O)C[C@]12C [(20S)-Protopanaxatriol] | 90.2% and 89.5% | 101 | 96.1 | 105 | 106 | 106 | 107 | 101
4 | Cc1cc([C@@H](C)Nc2ccccc2C(=O)O)c2nc(N3CCOCC3)cc(=O)n2c1 | 88.7% and 86.4% | 89.2 | 66.9 | 66.3 | 49.6 | 48.3 | 49.8 | 56.1
5 | COc1ccc(C[C@@H]2c3cc(Oc4cc(C[C@@H]5c6cc(O)c(OC)cc6CCN5C)ccc4O)c(OC)cc3CCN2C)cc1 [Isoliensinine] | 50.4% and 50.8% | 61.2 | 10.2 | 16.6 | 2.24 | 1.04 | 0.44 | 0.95
6 | NC(=O)c1ncn([C@@H]2O[C@H](CO)[C@@H](O)[C@H]2O)n1 [Ribavirin (Copegus)] | 100% and 95.1% | 90.2 | 87.2 | 97.3 | 56.2 | 24 | 99.6 | 92.5
7 | C[C@]12CC[C@@H]3c4ccc(O)cc4CC[C@H]3[C@@H]1CC[C@@H]2O [Estradiol] | 97% and 94.8% | 93.8 | 93.2 | 90.2 | 95.3 | 98.6 | 101 | 111
8 | Cc1ccc(C(=O)Cn2c3c(sc2=N)CCCC3)cc1 | 88.9% and 94.2% | 91.3 | 81.4 | 93.8 | 84 | 96.9 | 83.9 | 92.3
9 | O=C(NNc1ccccc1)c1ccncc1 | 82.8% and 97.5% | 77.1 | 91.1 | 101 | 93.5 | 89.5 | 92.7 | 97.9
10 | CC(C)c1cc(C(=O)N2Cc3ccc(CN4CCN(C)CC4)cc3C2)c(O)cc1O | 21.1% and 29.8% | 24 | 28 | 26.9 | 3.31 | 4.31 | 18.1 | 22.8
11 | CC(C)C[C@@H]1NC(=O)[C@@H](C(C)C)NC(=O)[C@@H]2CCCN2C(=O)[C@@H](CC(=O)O)NC(=O)[C@@H](Cc2c[nH]c3ccccc23)NC1=O | 101% and 105% | 97 | 101 | 108 | 99 | 101 | 103 | 103
12 | CC(C)(C)c1cc(/C=C(\C#N)C(N)=S)cc(C(C)(C)C)c1O [Tyrphostin AG 879 (AG 879)] | 22.1% and 17.9% | 25.2 | 73.5 | 68.3 | 20.1 | 14.8 | 7.33 | 15.8
13 | CCOC(=O)[C@H](CCc1ccccc1)N[C@H]1CCc2ccccc2N(CC(=O)O)C1=O [Benazepril hydrochloride] | 109% and 106% | 108 | 101 | 111 | 95.9 | 98.9 | 93.3 | 102
14 | Nc1ccccc1NC(=O)c1cnccn1 | 91.8% and 96% | 82.8 | 76.7 | 90.7 | 75.5 | 73.9 | 81.3 | 88.3
15 | O=C1C[C@@H](c2ccc(O[C@@H]3O[C@H](CO)[C@@H](O)[C@H](O)[C@H]3O)cc2)Oc2cc(O)ccc21 [Liquiritin] | 92.3% and 81.1% | 83.8 | 83.3 | 90.1 | 86.4 | 89 | 96.5 | 91.4
16 | NCCc1c[nH]cn1 [Histamine 2HCl] | 99% and 106% | 105 | 96.7 | 96.1 | 69 | 82.3 | 110 | 88.3
17 | CC(O)C(O)c1cnc2nc(N)[nH]c(=O)c2n1 (configuration not stated) [6-Biopterin] | 98.5% and 106% | 108 | 104 | 107 | 109 | 106 | 104 | 104

Row | SMILES | cell viability ([1]; SRSF2 genotype: SRSF2 P95H/wt) | cell viability ([1]; SRSF2 genotype: SRSF2 wt/wt) [%] | cell viability ([2]; SRSF2 genotype: SRSF2 P95H/wt) [%] | cell viability ([2]; SRSF2 genotype: SRSF2 wt/wt) [%] | cell viability ([3]; SRSF2 genotype: SRSF2 P95H/wt) [%] | cell viability ([3]; SRSF2 genotype: SRSF2 wt/wt) [%] | cell viability ([4]; SRSF2 genotype: P95H/wt) [%] | cell viability ([4]; SRSF2 genotype: wt/wt) [%]
18 | Nc1cc[nH]c(=O)n1 [Cytosine] | 102% and 93.8% | 99.5 | 102 | 110 | 107 | 104 | 102 | 107
19 | Nc1ccc(S(=O)(=O)Nc2ncccn2)cc1 [Sulfadiazine] | 108% and 105% | 108 | 114 | 110 | 103 | 108 | 111 | 110
20 | Clc1ccc2nsnc2c1NC1=NCCN1 [Tizanidine HCl] | 104% and 101% | 104 | 94.3 | 107 | 103 | 99.6 | 101 | 106
21 | N=C(NOCC(O)CN1CCCCC1)c1cccnc1 (configuration not stated) | 106% and 96.6% | 106 | 104 | 99.2 | 108 | 101 | 97.6 | 104
22 | CC(C)NCC(O)COc1cccc2ccccc12 (configuration not stated) [Propranolol HCl] | 94% and 88.3% | 97.6 | 86.2 | 92.9 | 94.2 | 98.2 | 84.7 | 97
23 | [F][Ti]([F])([F])[F] [Titanium tetrafluoride] | 102% and 89.4% | 98.7 | 99.2 | 105 | 97.3 | 102 | 98.9 | 99
24 | CC1(C)CCCC2(C)C1CCC1(C)OCCC12 (single isomer, unassigned; (-)) [(-)-Ambroxide] | 94.6% and 94.5% | 99.7 | 97.9 | 101 | 95.9 | 96.4 | 98 | 103
25 | Cc1cccc(Nc2ccncc2S(=O)(=O)NC(=O)NC(C)C)c1 [Torsemide (Demadex)] | 100% and 105% | 102 | 101 | 103 | 105 | 101 | 103 | 104
26 | NC(=O)N1c2ccccc2CC(=O)c2ccccc21 [Oxcarbazepine] | 89% and 97.3% | 94.8 | 85.3 | 99.1 | 73.4 | 92.3 | 86 | 86.9
27 | COc1ccc(CC(C)NCC(O)c2ccc(O)c(NC=O)c2)cc1 (configuration not stated) [Formoterol hemifumarate] | 97.2% and 93.9% | 91.5 | 89.5 | 98.5 | 86.6 | 85.8 | 106 | 101
28 | C[C@H](CC[C@@]1(O)O[C@H]2C[C@H]3[C@@H]4CC=C5C[C@@H](O[C@@H]6O[C@H](CO)[C@@H](O[C@@H]7O[C@@H](C)[C@H](O)[C@@H](O)[C@H]7O)[C@H](O)[C@H]6O[C@@H]6O[C@@H](C)[C@H](O)[C@@H](O)[C@H]6O)CC[C@]5(C)[C@H]4CC[C@]3(C)[C@H]2[C@@H]1C)CO[C@@H]1O[C@H](CO)[C@@H](O)[C@H](O)[C@H]1O [Protodioscin] | 0.86% and 0.6% | 3.02 | 0.64 | 0.77 | 0.49 | 0.55 | 0.74 | 0.5
29 | COc1ccc2c(Oc3ccc(NC(=O)c4c(C)n(CC(C)(C)O)n(-c5ccccc5)c4=O)nc3)ccnc2c1 | 46% and 69.9% | 50 | 84.8 | 97.3 | 11 | 10.7 | 27.8 | 35.9
30 | CC1(C)CC[C@]2(C(=O)O[C@@H]3O[C@H](CO)[C@@H](O)[C@H](O)[C@H]3O)CC[C@]3(C)C(=CC[C@@H]4[C@@]5(C)CC[C@H](O[C@@H]6O[C@H](C(=O)O)[C@@H](O)[C@H](O)[C@H]6O)C(C)(C)[C@@H]5CC[C@]43C)[C@@H]2C1 [Chikusetsusaponin IVa] | 100% and 103% | 106 | 103 | 114 | 102 | 105 | 104 | 111
31 | CC1=C(/C=C/C(C)=C/C=C/C(C)=C/C=C/C=C(C)/C=C/C=C(C)/C=C/C2=C(C)C(=O)[C@@H](O)CC2(C)C)C(C)(C)C[C@H](O)C1=O [Astaxanthin] | 104% | 106 | 98.3 | 96.9 | 102 | 101 | 89.8 | 99.8
32 | CCn1c(N)c(C(=O)NC)c(=O)c2ccc(C#CC(C)(O)COC)nc21 (configuration not stated) | 105% and 99.5% | 97.9 | 87.4 | 93.7 | 48.1 | 55.5 | 64.6 | 64.6
33 | Cc1ncc(Cl)cc1NCc1ccc(C(=O)N[C@@H](CC2CCCC2)C(=O)NC2CC2)s1 | 82.9% and 83.4% | 82.1 | 76.2 | 94 | 65 | 66.1 | 72.9 | 71.3
34 | CC(C)(C)C(O)/C=C/c1ccc2c(c1)OCO2 (configuration not stated) [Stiripentol] | 105% and 95.5% | 101 | 94.5 | 108 | 100 | 107 | 95.3 | 100
